Source: PubChem BioAssay
HTT ATP protect: cytoprotection in Huntington HTT-Q103 PC12 cell model. PC12 HTT-Q103 induced, cytoprotection, ATP luminescence, 40 h. Potency, µM (titrated, usually from 56.4 µM), actives largely listed as activators. actives 0.14% (n = 230,000). AID 1471; active = well fitted curve in the direction sought with a large enough effect; inconclusive = small, poorly fitted or top-dose-only effect, or another doubt; inactive = no such curve, though single readings can be large; an effect the other way counts as inactive or inconclusive; also: nearly all actives have a fitted effect of over 45% in size
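PC12 cells with ecdysone-inducible HTT exon 1 Q103-GFP, induced with 100 nM tebufenozide and co-treated with library compounds in a dose series (1536-well, 1500 cells/well). Cytoprotection read as ATP content by ATPlite luminescence.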
LMNA splice mod: LMNA splicing modulation; HeLa LMNA splicing GFP/RFP minigene ratio, 48 h; Potency, µM (highest dose often 46.1 µM), hits mostly inhibitors; actives 0.01% (n = 200,000); active = well fitted inhibition curve with a large enough effect in the signal ratio, with a control signal flat, not every such curve was filed as active; inconclusive = small, poorly fitted or top-dose-only effect, or effect the other way, or a change in a side signal; the % refers to the signal ratio
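S3 HeLa stable clones carrying a lamin A-EGFP splicing minigene plus DsRed2 were seeded at 600 cells/well in Opti-MEM with 2% FBS, pin-dosed and incubated 48 h at 37°C. Acumen cytometry (488 nm) gave the GFP/RFP total-intensity ratio.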
JMJD2E inh: JMJD2E (human) inhibition; B2RXH2; JMJD2E catalytic domain, FDH-coupled NADH fluorescence (FDH is formaldehyde dehydrogenase); Potency, µM (highest dose often 57.1 µM), most hits filed as inhibitors; actives 1.6% (n = 230,000); also: nearly all actives have a fitted effect of over 50% in size
HPGD inh: inhibitors of human 15-hydroxyprostaglandin dehydrogenase (HPGD); P15428; purified HPGD, NADH fluorescence kinetic, PGE2 substrate; Potency, µM, actives largely listed as inhibitors; actives 4.3% (n = 150,000)
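NADH formation kinetics: reaction with 30 uM PGE2 and 1 mM NAD+ (final), 20 nM enzyme, Tris-HCl pH 8 with Tween 20, after 15 min compound preincubation at room temperature. Fluorescence change, last versus first of five reads.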
ALDH1A1 block: inhibitors of human aldehyde dehydrogenase 1A1. P00352. Purified ALDH1A1, NADH fluorescence, propionaldehyde substrate. Potency, µM (highest dose often 75.3 µM), usual class: inhibitors. actives 7.3% (n = 220,000)
Target sequence (P00352 whole entry, looked up): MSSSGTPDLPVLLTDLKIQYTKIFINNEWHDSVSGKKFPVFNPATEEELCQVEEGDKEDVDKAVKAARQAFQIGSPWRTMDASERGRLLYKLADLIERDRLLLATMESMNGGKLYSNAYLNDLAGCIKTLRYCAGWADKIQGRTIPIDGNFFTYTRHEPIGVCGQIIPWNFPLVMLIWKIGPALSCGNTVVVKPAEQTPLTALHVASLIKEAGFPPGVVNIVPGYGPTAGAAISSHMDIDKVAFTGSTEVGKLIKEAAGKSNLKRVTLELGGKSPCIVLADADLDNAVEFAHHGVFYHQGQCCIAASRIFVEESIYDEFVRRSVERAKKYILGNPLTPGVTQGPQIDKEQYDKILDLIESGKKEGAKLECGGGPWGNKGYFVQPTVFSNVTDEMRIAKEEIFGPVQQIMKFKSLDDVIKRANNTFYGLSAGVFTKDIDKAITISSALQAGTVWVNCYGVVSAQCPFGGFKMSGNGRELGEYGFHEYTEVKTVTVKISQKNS
HttQ103 aggreg: inhibitors of mutant huntingtin aggregate formation in PC12 cells; PC12 HttQ103-GFP aggregates, Acumen cytometry, 40 h; Potency, µM (series often up to 46.1 µM), most hits filed as inhibitors; actives 1.1% (n = 220,000); AID 1688; active = well fitted curve in the direction sought with a large enough effect; inconclusive = small, poorly fitted or top-dose-only effect, or another doubt; inactive = no such curve, though single readings can be large; an effect the other way counts as inactive or inconclusive; also: nearly all actives have a fitted effect of over 60% in size
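PC12 cells with ecdysone-inducible HTT exon1 Q103-GFP, induced by 100 nM tebufenozide, given compounds in a concentration series. GFP aggregates (1–25 um, 6 SD above background) counted in lysates by laser-scanning cytometry, 488 nm excitation.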
Of the large screens only hits and unclear results are named; the others gave an inactive call. This is a sample that favours compounds with a hit; in the whole collection about 9.2% have one here. Unless noted, calls follow the shape of the dose curve; as a rule, active = well fitted inhibition curve with a large enough effect (not every such curve was filed as active); inconclusive = small, poorly fitted or top-dose-only effect, or another doubt; inactive = no such curve, though single readings can be large or run the other way.

Cc1ccc2c(c1C)NC(C(=O)O)C1CC=CC21 (stereo not drawn)	LMNA splice mod inconclusive, JMJD2E inh 20µM, HPGD inh 10µM, ALDH1A1 block 13µM
Cc1cc(C2=NNC(=NCCc3ccccc3)SC2)c(C)n1-c1c(C)n(C)n(-c2ccccc2)c1=O	none (no result: LMNA splice mod, HPGD inh, ALDH1A1 block)
CC(=O)Nc1ccc(C(F)(F)F)cc1Cl	none (no result: LMNA splice mod, HPGD inh)
C=CCn1c(N2CCN(c3ccc(OC)cc3)CC2)nc2c1c(=O)[nH]c(=O)n2C	ALDH1A1 block inconclusive (no result: HPGD inh)
COc1cccc(C2=NOC(C(=O)Nc3cccc(C(C)=O)c3)C2)c1 (stereo not drawn)	ALDH1A1 block 4µM
CC(=O)OC1CC[C@@]2(C)C3=CC(=O)[C@]4(C)C(CC5OC6(OCC(C)CC6Br)C(C)C54)C3CC[C@H]2C1 (stereo partly drawn)	none (no result: HTT ATP protect, HttQ103 aggreg)
CCCCN=C1NN=C(c2cc3ccccc3o2)CS1	LMNA splice mod inconclusive, JMJD2E inh 25µM, ALDH1A1 block inconclusive (no result: HTT ATP protect)
COc1ccc(C(=O)CSc2n[nH]c(C)n2)cc1[N+](=O)[O-]	ALDH1A1 block 10µM (no result: HTT ATP protect, LMNA splice mod, HPGD inh)
Cc1ccc(-c2c(C(=O)NCc3ccc(F)cc3)oc(=O)c3ccccc23)cc1	HTT ATP protect inconclusive, ALDH1A1 block 7.08µM
CCN(CC)C(=O)C1=C(C)NC(=S)NC1c1cccs1 (stereo not drawn)	ALDH1A1 block inconclusive (no result: HTT ATP protect, LMNA splice mod, HPGD inh)
Cc1c(C(=O)NN)nc2ccccn12	ALDH1A1 block 4.5µM
CCCSC1=C(C#N)C(c2cc(OC)ccc2OC)CC(=O)N1 (stereo not drawn)	HPGD inh 22.4µM
O=S(=O)(c1cccc(-c2n[nH]c(=S)n2Cc2ccccc2)c1)N1CCOCC1	none (no result: LMNA splice mod, HPGD inh, ALDH1A1 block)
CS(=O)(=O)N1CCC2(CCCN(c3ccncc3)C2)CC1	none (no result: LMNA splice mod, JMJD2E inh, HttQ103 aggreg)
CCOc1cccc(CNc2ccc(O)cc2)c1OCc1ccc(Cl)cc1Cl	LMNA splice mod inconclusive, JMJD2E inh inconclusive, ALDH1A1 block 22.4µM, HttQ103 aggreg inconclusive
CC(C)(N)CO[C@H]1C[C@H]2CC[C@@]1(C)C2(C)C	none (no result: LMNA splice mod, JMJD2E inh, HttQ103 aggreg)
COc1cc(C2CC(=O)N(c3ccc(C)cc3)C(=O)C2)cc(OC)c1OC	none (no result: LMNA splice mod, HPGD inh, ALDH1A1 block)
Cc1ccc(/C=C/C(=O)N(Cc2cccs2)C2CCS(=O)(=O)C2)cc1 (stereo not drawn)	none (no result: LMNA splice mod, HPGD inh, ALDH1A1 block)
O=C(O)[C@@H](O)[C@@H](O)[C@@H](O)[C@@H](O)c1nc2ccccc2s1	HPGD inh 3.55µM (no result: LMNA splice mod, JMJD2E inh, HttQ103 aggreg)
COC(=O)c1ccc(C(=S)N2CCOCC2)cc1	HPGD inh 28µM, ALDH1A1 block 10µM
Cn1nnnc1SCCCNCc1ccccc1OCc1ccccc1Cl	none (no result: HTT ATP protect, JMJD2E inh, HPGD inh, ALDH1A1 block, HttQ103 aggreg)
N#Cc1c(NC(=O)/C=C/c2ccco2)sc2c1CCCC2	LMNA splice mod inconclusive, JMJD2E inh inconclusive, HPGD inh inconclusive, ALDH1A1 block 32µM
CC1=C(C(=O)N(C)C)C(c2ccc(C)s2)NC(=S)N1 (stereo not drawn)	ALDH1A1 block 25.1µM (no result: HPGD inh)
CCC(C)C(=O)OC1C2CC3=C4CC(=O)OC(c5ccoc5)[C@]4(C)CCC3[C@@](C)(C2=O)C(CC(=O)OC)C1(C)C (stereo partly drawn)	HTT ATP protect inconclusive (no result: LMNA splice mod, HttQ103 aggreg)
Cn1c(C(=O)N2CCCC(C(=O)NCCc3ccccc3)C2)cc2sccc21 (stereo not drawn)	ALDH1A1 block 11µM, HttQ103 aggreg inconclusive
C/C(=C\c1ccccc1)CN1CCC(C(=O)N2CCCCC2)CC1	JMJD2E inh inconclusive, HPGD inh 14.1µM, ALDH1A1 block inconclusive
CCOC(=O)Cn1nnnc1C(CC)N(Cc1cc2c(C)cc(C)cc2[nH]c1=O)C1CCCC1 (stereo not drawn)	ALDH1A1 block 18µM
O=C(O)CCn1c(SCc2ccccc2)nc2ccccc21	none
O=C(COc1ccc([N+](=O)[O-])cc1)NCc1cccnc1	none
CCOc1ccc(NC(=O)CN2CCN(CC(=O)Nc3ccc(F)cc3)CC2)cc1	ALDH1A1 block 12µM
COc1cnn(-c2cc(Oc3ccc(C)cc3)ncn2)c(=O)c1Cl	ALDH1A1 block 13µM
O=C1CCCC(O)=C1N=Nc1c(Cl)cc(C(F)(F)F)cc1Cl	JMJD2E inh 25µM (no result: LMNA splice mod, HPGD inh)
C[C@H]1CN(S(=O)(=O)c2cccc3cnccc23)CCN1	none (no result: LMNA splice mod, JMJD2E inh, HPGD inh, ALDH1A1 block, HttQ103 aggreg)
CCOC(=O)[C@]1(C(NC(=O)OC)c2ccccc2)CCCC1=O (stereo partly drawn)	none (no result: LMNA splice mod, JMJD2E inh, HPGD inh, HttQ103 aggreg)
Cc1nc2ccccc2c2oc(C(=O)NCc3ccccn3)cc12	JMJD2E inh inconclusive, ALDH1A1 block inconclusive, HttQ103 aggreg inconclusive
